KinaseGlo FLuc = Counterscreen for Luciferase (Kinase-Glo TM) Inhibition | Potency, µM (highest dose often 38.3 µM), actives largely listed as inhibitors | 200,000 compounds, 0.28% hits | AID 1379, 2008 | Luciferin 4-monooxygenase (Photuris pensylvanica), Q27757 | Kinase-Glo luciferase, ATP luminescence, 8 min; note: nearly all actives have a fitted effect of over 60% in size
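Compounds were added to a substrate mix at pH 7.2 (50 mM imidazole, 10 uM ATP, within the enzyme's linear range), followed by Kinase-Glo detection reagent; luminescence was measured after 8 minutes at ambient temperature.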
RORgamma inh = qHTS for inhibitors of ROR gamma transcriptional activity; Nuclear receptor ROR-gamma (Mus musculus), P51450; Drosophila S2 Gal4-RORgamma UAS-luciferase reporter, 20 h; Potency, µM (series often up to 53.6 µM), most hits filed as inhibitors; 310,000 compounds, 5.4% hits; AID 2551, 2010; note: nearly all actives have a fitted effect of over 60% in size
Target sequence (P51450 whole entry, looked up, the tested form may be a part): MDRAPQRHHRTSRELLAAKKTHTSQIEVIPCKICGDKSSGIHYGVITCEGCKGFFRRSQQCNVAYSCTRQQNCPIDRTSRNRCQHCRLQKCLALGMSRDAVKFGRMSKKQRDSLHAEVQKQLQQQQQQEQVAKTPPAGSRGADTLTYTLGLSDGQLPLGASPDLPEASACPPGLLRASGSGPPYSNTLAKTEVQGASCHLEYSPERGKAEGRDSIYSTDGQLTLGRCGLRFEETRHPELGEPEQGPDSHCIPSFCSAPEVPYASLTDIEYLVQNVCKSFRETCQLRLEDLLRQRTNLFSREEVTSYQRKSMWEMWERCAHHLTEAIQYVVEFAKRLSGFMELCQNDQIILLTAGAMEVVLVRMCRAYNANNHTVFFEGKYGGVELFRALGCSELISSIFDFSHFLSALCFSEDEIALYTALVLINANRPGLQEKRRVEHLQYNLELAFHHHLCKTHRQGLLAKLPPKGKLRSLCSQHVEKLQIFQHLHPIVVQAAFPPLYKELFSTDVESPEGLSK
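Luciferase reporter read in Schneider cells carrying Gal4-RORγ (mouse) and UAS-Photinus luciferase; cells given compound 1 h before 700 uM copper sulfate induction, then incubated 20 h at ambient temperature.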
Gal4-VP16 FLuc = VP16 counterscreen qHTS for inhibitors of ROR gamma transcriptional activity | Drosophila S2 Gal4-VP16 UAS-luciferase, luminescence, 20 h | Potency, µM (doses to about 53.6 µM), most hits filed as inhibitors | 310,000 compounds, 3.5% hits | AID 2546, 2010;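 note: Gal4-VP16 expression switched on by copper sulfate through the metallothionein promoter; nearly all actives have a fitted effect of over 50% in size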
A number is an active result; – = inactive; ? = inconclusive; · = not tested or not shown; ! = not active in a repeat; [ ] = dose if it differs, or a comment. Hits are enriched below; roughly 6.2% of the tested compounds scored in any of these assays. Calls come from the whole dose curve; as a rule, active = well fitted curve in the direction sought with a large enough effect; inconclusive = small, poorly fitted or top-dose-only effect, or another doubt; inactive = no such curve, though single readings can be large; an effect the other way counts as inactive or inconclusive.

SMILES	KinaseGlo FLuc	RORgamma inh	Gal4-VP16 FLuc
Cc1ccn2cc(C(=O)Nc3ccc4c(c3)OCCO4)nc2c1	–	1.3µM	4.5µM
COc1ccc(C(=O)N2CCC3(CCN(Cc4ccc(C#N)cc4)CC3)CC2)cc1	–	–	–
Cc1ccccc1NC(=S)N(CCN1CCOCC1)Cc1ccccc1F	–	14µM	–
COC(=O)CSc1nnc(-c2ccco2)o1	–	–	–
Cc1ccccc1N1CCN(Cc2nc(Cc3ccccc3)no2)CC1	–	–	–
COc1cccc(/C=N/Nc2c(Cl)cncc2Cl)c1O	·	–	–
COc1ccc(CN(C)C(=O)c2[nH]c(C)c(C(C)=O)c2C)c(OC)c1OC	·	–	–
O=C(CN1C(=O)c2ccccc2C1=O)NNC1=NS(=O)(=O)c2ccccc21	–	–	–
O=C(CC(c1ccco1)S(=O)(=O)c1ccccc1)c1ccccc1 (stereo not given)	·	–	–
COc1ccc(/C=N/Nc2ccccc2)cc1Cn1nc(C)c([N+](=O)[O-])c1C	–	–	–
c1ccc2c(c1)Cc1cc3ccccc3nc1-2	10µM	11µM!	?
Cc1ccc(-c2nn(-c3ccccc3)cc2C=C2C(=O)CC(C)(C)CC2=O)cc1	–	–	–
Cc1ccc2oc(-c3ccc(C)c(NC(=O)Cc4cccs4)c3)nc2c1	–	–	–
CC1=C(C(=O)Nc2ccccc2C(=O)NCCCN2CCN(C)CC2)SCCO1	·	–	–
CCC(=O)Nc1ccc(-c2ccc(N3CCN(C)CC3)nn2)cc1	·	–	–
COCc1nc2ccccc2n1Cc1ccccc1	–	–	?
Cc1cc(C(=O)N/N=C/c2cc(Cl)cc([N+](=O)[O-])c2O)n[nH]1	·	7.94µM	?
Fc1ccc(C2c3cccn3CCN2C(=S)Nc2cccc(F)c2)cc1 (stereo not given)	–	10µM	–
COC(=O)c1c(NC(=O)C2CC2)sc2c1CCCC2	–	?	–
CCn1c(SCC(N)=O)nnc1-c1ccc(OC)c(OC)c1	–	–	–
CC1=CCC2C(=O)N(c3nc4ccccc4n3C)C(=O)C2C1 (stereo not given)	–	3.55µM	?
COc1ccc(N2CCN(CCC(O)c3ccc4ccccc4c3)CC2)cc1 (stereo not given)	·	–	–
COc1ccc2c(c1)OC13CCCCC1C2C(C(=O)c1ccccc1)C(=O)N3 (stereo not given)	–	–	–
N#Cc1cnc(SCC(=O)Nc2ccccc2C(F)(F)F)nc1N	–	–	–
NC(N)=N/N=C/c1ccc(OCc2ccc(Cl)cc2)cc1	·	?	7.1µM
SMILES	KinaseGlo FLuc	RORgamma inh	Gal4-VP16 FLuc
O=C(NC(=S)Nc1ccc(Br)cn1)c1cccnc1	·	–	–
O=C(CNC(=S)NC(=O)c1ccccc1Br)c1ccccc1	·	–	–
Cc1ccc(O)c(N=Nc2ccc(S(=O)(=O)N3CCOCC3)cc2)c1	–	–	–
CC(=O)Nc1sc(N/N=C/c2ccccc2)nc1-c1ccc(C)cc1	·	–	–
CCc1ccc(C(=O)CN2CCSC2=N)cc1	–	–	–
C=CCc1c(C)nc(SC)nc1Nc1ccc(C(C)=O)cc1	–	–	–
Cc1ccc(S(=O)(=O)N2CCc3nc(-c4ccccc4)c4c(c3C2)CO[C@@H](C)C4)cc1	–[7.66 µM]	·	·
Cc1ccc(S(=O)(=O)/N=C2/NC(=O)/C(=C/c3ccc(Br)o3)S2)cc1	–	–	–
CCCc1cc(-c2[nH]ncc2-c2ccc3c(c2)OCCCO3)c(O)cc1OC	–	3.55µM	?
CC(C)CN(CC(C)C)C(=O)CN1C(=O)NC2(CCCc3ccccc32)C1=O (stereo not given)	·	–	–
CC(C)OCCCNC(=S)Nc1ccc(S(N)(=O)=O)cc1	–	–	35µM
Clc1ccc(-c2cnc3n2CCCCC3)cc1	–	5.6µM	?
COc1ccccc1CNc1ncncc1-c1ccccc1CN(C)C	–	–	–
CC(C)c1cccc(C(C)C)c1NC(=S)Nc1cccc(Cl)c1	·	?	–
CC(C)(C)c1ccc(NC(=O)Nc2ccc(F)cc2)cc1	–	–	–
CCCNC(=O)C(=O)N/N=C/c1cccs1	–	–	–
CCn1nc(C)c(Oc2ccccc2O)c1C	–	–	–
CN1CCN(c2ncncc2-c2cccnc2)CC1	·	–	–
O=C1CSC(c2cccnc2)N1CCc1ccccn1 (stereo not given)	·	?	11µM
S=c1[nH]nc(COc2ccc(Cl)cc2)n1C1CCCCC1	–	1.1µM	0.79µM
CC(Oc1ccc(Cl)cc1)C(=O)Nc1ccc(S(=O)(=O)Nc2nccs2)cc1 (stereo not given)	·	–	–
COc1ccc(-c2oc3cccnc3c2C#CC2(O)CCCCC2)cc1	·	7.1µM	?
CC/C(Cc1ccccc1)=N\NC(=O)c1cc([N+](=O)[O-])cc([N+](=O)[O-])c1	–	7.94µM	–
COc1ccc(C(=O)CC(=O)C(=O)Nc2cccc([N+](=O)[O-])c2C)cc1	·	10µM	?
Cc1ccccc1-c1nc(N(C)C)c2ccccc2n1	·	–	–
SMILES	KinaseGlo FLuc	RORgamma inh	Gal4-VP16 FLuc
CN(C)c1ccc(/C=N/NC(=O)Cn2nnc3ccccc32)cc1	–	–	–
O=C1N/C(=C/c2cccn2-c2ccccc2)C(=O)N1Cc1ccc(F)cc1	–	–	10µM
COc1ccc(C(=O)Nc2ccc(C(=O)N3CCOCC3)cc2)cc1OC	·	–	–
CC1=CC(C)(C)N(C(=O)CN2C(=O)c3ccccc3C2=O)c2ccc(C)cc21	–	?	20µM
CC(CS(=O)(=O)c1ccc2c(c1)NC(=O)CS2)C(=O)N1CCN(c2cccc(Cl)c2)CC1 (stereo not given)	·	–	–
COc1cc(NC(=O)COC(=O)c2n[nH]c3ccccc23)c(C)cc1[N+](=O)[O-]	–	?	–
CC1(C)CN(C(=S)Nc2ccc(F)cc2F)C1=O	·	–	–
CC(=O)Nc1cccc(NC(=S)Nc2ccc(F)cc2F)c1	–	–	–
CCOc1cc(/C=N/Nc2nc3ccccc3[nH]2)cc(Br)c1OCC(=O)N(C)C	–	?	–
COc1cccc(CN2CC34CC(c5ccc(C(C)=O)cc5)C(CC3S2(=O)=O)O4)c1 (stereo not given)	·	–	–
Cc1cc(C(=O)N/N=C/c2ccc([N+](=O)[O-])s2)n[nH]1	·	–	?
Cc1cc(C)c(S(=O)(=O)/N=C2\C=C(Nc3ccc(C(=O)O)cc3)C(=O)c3ccccc32)c(C)c1	·	?	10µM
NC1C2CN(c3nc4c(cc3F)c(=O)c(C(=O)O)cn4-c3ccc(F)cc3F)CC12 (stereo not given)	–	–	–
COc1ccc(-c2cc(C(=O)NNC3=NCCC3)c3c(C)nn(-c4ccccc4)c3n2)cc1	–	0.32µM	?
O=C(NNc1nc2ccc(Cl)cc2s1)c1cc(-c2cccs2)nc2ccccc12	–	1.1µM	?
COc1ccccc1C(=O)Nc1ccc2c(c1)OCCO2	–	?	?
O=C(Nc1nnc(S(=O)(=O)N2CCCCC2)s1)c1ccc(Cl)cc1	·	–	–
Cc1ccc(-c2csc(NC(=S)NC(=O)/C=C/c3ccco3)n2)cc1	–	?	?
NC(N)=N/N=C/c1ccc(OCc2ccccc2)cc1	·	–	10µM
COc1ccc([C@]23Cc4ccccc4C(O2)C2=C(CC4(CCCCC4)OC2=O)O3)cc1	·	–[10 µM]	?
COc1cccc(/C=N/NC(=O)CNC(=O)c2ccc3c(c2)OCCO3)c1O	–	0.63µM	4.5µM
CC[C@H](C)[C@H](NC(=O)[C@H](Cc1ccc(O)cc1)NC(=O)[C@H](Cc1cnc[nH]1)NC(=O)[C@H](CCCNC(=N)N)NC(=O)[C@H](CC(C)C)NC(=O)[C@H](C)NC(=O)[C@H](CO)NC(=O)[C@H](Cc1ccc(O)cc1)NC(=O)[C@H](Cc1ccc(O)cc1)NC(=O)[C@H](CCCNC(=N)N)NC(=O)[C@H](C)NC(=O)[C@H](CC(C)C)NC(=O)[C@H](CC(=O)O)NC(=O)[C@H](CCC(=O)O)NC(=O)[C@H](C)NC(=O)[C@@H]1CCCN1C(=O)[C@H](C)NC(=O)[C@H](CC(=O)O)NC(=O)[C@H](CCC(=O)O)NC(=O)CNC(=O)[C@@H]1CCCN1C(=O)[C@H](CC(N)=O)NC(=O)[C@H](CC(=O)O)NC(=O)[C@@H]1CCCN1C(=O)[C@H](CCCCN)NC(=O)[C@@H](N)CO)C(=O)N[C@@H](CC(N)=O)C(=O)N[C@@H](CC(C)C)C(=O)N[C@H](C(=O)N[C@H](C(=O)N[C@@H](CCCNC(=N)N)C(=O)N[C@@H](CCC(N)=O)C(=O)N[C@@H](CCCNC(=N)N)C(=O)N[C@@H](Cc1ccc(O)cc1)C(N)=O)[C@@H](C)O)[C@@H](C)CC	·	–	–

Source: PubChem BioAssay
